# Test results taken from article PMC11062922 (Nature Chemical Biology, 2023).
# Read-outs that look alike come from different tables or passages of the source.
# How the values were obtained:
# Set-up in all cases: species or system human, MV4-11 + K-562 + COLO205 + SK-N-BE2 + OVCAR-8
# TAOK1 = conditions: read-out: apparent Kd, compound concentrations: 100 nM and 1000 nM (sheet 'Samples'), n = 1
# ERCC2 = conditions: read-out: apparent Kd, compound concentrations: 100 nM and 1000 nM (sheet 'Samples'), n = 1
# PIK3CD = conditions: read-out: apparent Kd, compound concentrations: 100 nM and 1000 nM (sheet 'Samples'), n = 1
# CSNK1D = conditions: read-out: apparent Kd, n = 1
# BUB1 = conditions: read-out: apparent Kd, n = 1
# MAP2K1 = conditions: read-out: apparent Kd, n = 1
# MAP2K2 = conditions: read-out: apparent Kd; compound concentrations:100 nM and 1000 nM (sheet 'Samples'); n = 1
# ADCK3 = conditions: read-out: apparent Kd, compound concentrations: 100 nM and 1000 nM (sheet 'Samples'), n = 1
# CSNK1A1 = conditions: read-out: apparent Kd, n = 1
# NQO1 = conditions: read-out: apparent Kd; compound concentrations: 100 nM and 1000 nM (sheet 'Samples'), CATDS: 4.3711719751433897E-2; n = 1
# EPHA2 = conditions: read-out: apparent Kd, n = 1
# EPHA5 = conditions: read-out: apparent Kd, n = 1
# EPHB1 = conditions: read-out: apparent Kd, n = 1
# EPHB2 = conditions: read-out: apparent Kd, n = 1
# MAPKAPK2 = conditions: read-out: apparent Kd, n = 1
# PDGFRB = conditions: read-out: apparent Kd, n = 1
# MAP4K5 = conditions: read-out: apparent Kd, n = 1
# NLK = conditions: read-out: apparent Kd, n = 1
# [1] = compound concentrations:100 nM and 1000 nM (sheet 'Samples')
compound,measurement,setting,value
COc1ccccc1CNC1=NC(=O)/C(=C/c2ccc3ncccc3c2)S1 [RO4503315-000],potency estimated from few doses,TAOK1; CATDS: 7.1757893284069299E-2,1130 nM
Cl.O=C1N=C(NCc2ccccn2)S/C1=C\c1ccc2ncccc2c1 [RO4874953-001],potency estimated from few doses,ERCC2; CATDS: 7.2588346323970404E-2,1850 nM
CN1C(=O)c2ccccc2N(C)c2nc(Nc3cnn(C4CCNCC4)c3)ncc21 [XMD-17-51],potency estimated from few doses,ERCC2; CATDS: 1.6840556785817699E-2,788 nM
same,potency estimated from few doses,PIK3CD; CATDS: 3.4664155585902003E-2,111 nM
same,potency estimated from few doses,TAOK1; CATDS: 5.6290782434041703E-2,40.7 nM
Nc1nc(-c2cccnc2)c(-c2ccnc3ccccc23)s1 [GW684083X],potency estimated from few doses,CSNK1D; [1],2190 nM
CS(=O)(=O)Cc1ccc(Nc2nccc(-c3c(-c4cccc(NC(=O)C5CCCCC5)c4)nn4ncccc34)n2)cc1 [GSK350559A],potency estimated from few doses,BUB1; [1],267 nM
same,potency estimated from few doses,MAP2K1; [1],2430 nM
same,potency estimated from few doses,MAP2K2,1550 nM
CCc1nc(-c2cccc(N(C)S(=O)(=O)c3ccccc3)c2)c(-c2ccnc(Nc3ccc(N4CCN(C(C)=O)CC4)nc3)n2)s1 [GSK1645895A],potency estimated from few doses,ADCK3; CATDS: 0.47577761034239902,196 nM
Cc1cccc(-c2cc(-c3c[nH]nc3-c3ccccn3)ccn2)c1 [GW679395X],potency estimated from few doses,CSNK1A1; [1],1810 nM
COc1ccc(Nc2nccc(N3CCC(NC(=O)Nc4ccc5c(c4)OCO5)C3)n2)cc1 (stereo not drawn) [GSK1379745A],potency estimated from few doses,"CSNK1A1; compound concentrations: 100 nM and 1000 nM (sheet 'Samples'), CATDS: 4.3569659230054097E-2",1260 nM
same,potency estimated from few doses,"CSNK1D; compound concentrations: 100 nM and 1000 nM (sheet 'Samples'), CATDS: 3.4846409929325597E-2",2080 nM
same,potency estimated from few doses,"MAP2K1; compound concentrations: 100 nM and 1000 nM (sheet 'Samples'), CATDS: 3.9281553351087697E-2",1560 nM
same,potency estimated from few doses,NQO1,1250 nM
same,potency estimated from few doses,TAOK1; CATDS: 4.1153987901417902E-2,1410 nM
Cc1ccc(O)cc1Nc1ccnc2cc(-c3ccccn3)ccc12.Cl [GW440139A],potency estimated from few doses,"EPHA2; compound concentrations: 100 nM and 1000 nM (sheet 'Samples'), CATDS: 2.9853649287190101E-2",529 nM
same,potency estimated from few doses,"EPHA5; compound concentrations: 100 nM and 1000 nM (sheet 'Samples'), CATDS: 4.7155213926178503E-2",97.2 nM
same,potency estimated from few doses,"EPHB1; compound concentrations: 100 nM and 1000 nM (sheet 'Samples'), CATDS: 5.4162955802276501E-2",67.7 nM
same,potency estimated from few doses,"EPHB2; compound concentrations: 100 nM and 1000 nM (sheet 'Samples'), CATDS: 6.0515406545195598E-2",52 nM
same,potency estimated from few doses,"MAPKAPK2; compound concentrations: 100 nM and 1000 nM (sheet 'Samples'), CATDS: 2.53755109568197E-2",1570 nM
COc1ccc(-n2cnc3c(N)ncnc32)cc1 [SKF-97236],potency estimated from few doses,ADCK3; CATDS: 0.16598723814203101,922 nM
same,potency estimated from few doses,"PDGFRB; compound concentrations: 100 nM and 1000 nM (sheet 'Samples'), CATDS: 0.12494680251160301",1970 nM
same,potency estimated from few doses,PIK3CD; CATDS: 0.374681686981787,222 nM
COc1cc(Nc2ccnc3cc(-c4ccncc4)ccc23)cc(OC)c1OC.Cl [GW494610A],potency estimated from few doses,"EPHA2; compound concentrations: 100 nM and 1000 nM (sheet 'Samples'), CATDS: 2.8855283068255098E-2",577 nM
same,potency estimated from few doses,"EPHB1; compound concentrations: 100 nM and 1000 nM (sheet 'Samples'), CATDS: 2.3499572328162702E-2",1250 nM
same,potency estimated from few doses,"MAP4K5; compound concentrations: 100 nM and 1000 nM (sheet 'Samples'), CATDS: 2.1260288667502202E-2",2030 nM
same,potency estimated from few doses,"MAPKAPK2; compound concentrations: 100 nM and 1000 nM (sheet 'Samples'), CATDS: 2.2209833673663099E-2",1620 nM
same,potency estimated from few doses,"NLK; compound concentrations: 100 nM and 1000 nM (sheet 'Samples'), CATDS: 5.2882757998729699E-2",110 nM
same,potency estimated from few doses,"PDGFRB; compound concentrations: 100 nM and 1000 nM (sheet 'Samples'), CATDS: 4.8396986719482699E-2",136 nM
O=C1N=C(NCc2cccs2)SC1Cc1ccc2ncccc2c1 (stereo not drawn) [RO4629078-000],potency estimated from few doses,"BUB1; compound concentrations: 100 nM and 1000 nM (sheet 'Samples'), CATDS: 7.2203356914043596E-3",1930 nM
same,potency estimated from few doses,"EPHA2; compound concentrations: 100 nM and 1000 nM (sheet 'Samples'), CATDS: 1.36009605508639E-2",342 nM
same,potency estimated from few doses,"EPHA5; compound concentrations: 100 nM and 1000 nM (sheet 'Samples'), CATDS: 1.5844356878219199E-2",259 nM
same,potency estimated from few doses,"EPHB1; compound concentrations: 100 nM and 1000 nM (sheet 'Samples'), CATDS: 1.5393002457868701E-2",272 nM
same,potency estimated from few doses,"EPHB2; compound concentrations: 100 nM and 1000 nM (sheet 'Samples'), CATDS: 1.9892167159836899E-2",178 nM
same,potency estimated from few doses,ERCC2; CATDS: 9.4373206529466905E-3,778 nM
same,potency estimated from few doses,TAOK1; CATDS: 7.4050083824812101E-3,1730 nM
Cc1ccc(O)cc1Nc1ccnc2cc(-c3ccc(CN4CCCCC4)o3)ccc12 [GW557777X],potency estimated from few doses,"EPHA2; compound concentrations: 100 nM and 1000 nM (sheet 'Samples'), CATDS: 3.25409539793877E-2",18.9 nM
same,potency estimated from few doses,"EPHA5; compound concentrations: 100 nM and 1000 nM (sheet 'Samples'), CATDS: 3.4723791615605203E-2",15.6 nM
same,potency estimated from few doses,"EPHB1; compound concentrations: 100 nM and 1000 nM (sheet 'Samples'), CATDS: 9.2243435191231293E-2",1.47 nM
same,potency estimated from few doses,"EPHB2; compound concentrations: 100 nM and 1000 nM (sheet 'Samples'), CATDS: 4.4697919041746297E-2",7.87 nM
same,potency estimated from few doses,"PDGFRB; compound concentrations: 100 nM and 1000 nM (sheet 'Samples'), CATDS: 1.4075910538655201E-2",735 nM
same,potency estimated from few doses,PIK3CD; CATDS: 1.8513434924081099E-2,151 nM
CCN(CC)CCOc1ccc(Nc2ncc3cc(-c4c(Cl)cccc4Cl)c(=O)n(C)c3n2)cc1 [SB-601273],potency estimated from few doses,EPHA2; [1],30.3 nM
same,potency estimated from few doses,EPHA5; [1],135 nM
same,potency estimated from few doses,EPHB1; [1],10.6 nM
same,potency estimated from few doses,EPHB2; [1],108 nM
same,potency estimated from few doses,MAP4K5; [1],2360 nM
same,potency estimated from few doses,MAPKAPK2; [1],320 nM
same,potency estimated from few doses,NLK; [1],1310 nM
same,potency estimated from few doses,PDGFRB; [1],576 nM
